Experimental data reported in PubChem BioAssay AID1619 (SRMLSC, 2009).
Out of some 220,000 compounds screened, about 830 (0.38%) were called active.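 How the source made its calls: active means compound inhibiting the enzyme by more than half at any dose during confirmatory dose-response retesting; inconclusive means strong single-dose inhibitors picked by rank but not retested; inactive means the rest.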 The list is a sample of the results. Measured potencies and affinities stand elsewhere.

The compounds below were run against Leucine aminopeptidase (Plasmodium falciparum (isolate 3D7)) (UniProt Q8IL11) (assay: P. falciparum M17LAP inhibitors, primary screen, biochemical, fluorogenic H-Leu-NHMec substrate, 1536-well (AID 1619;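 further: plate controls were full reaction with DMSO carrier for no effect and no enzyme background for full effect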)). Conditions: recombinant M17LAP, H-Leu-NHMec fluorogenic kinetic assay; at 30 µM; hits give high values.
Sequence of Leucine aminopeptidase (Plasmodium falciparum (isolate 3D7)) (Q8IL11 whole entry, looked up): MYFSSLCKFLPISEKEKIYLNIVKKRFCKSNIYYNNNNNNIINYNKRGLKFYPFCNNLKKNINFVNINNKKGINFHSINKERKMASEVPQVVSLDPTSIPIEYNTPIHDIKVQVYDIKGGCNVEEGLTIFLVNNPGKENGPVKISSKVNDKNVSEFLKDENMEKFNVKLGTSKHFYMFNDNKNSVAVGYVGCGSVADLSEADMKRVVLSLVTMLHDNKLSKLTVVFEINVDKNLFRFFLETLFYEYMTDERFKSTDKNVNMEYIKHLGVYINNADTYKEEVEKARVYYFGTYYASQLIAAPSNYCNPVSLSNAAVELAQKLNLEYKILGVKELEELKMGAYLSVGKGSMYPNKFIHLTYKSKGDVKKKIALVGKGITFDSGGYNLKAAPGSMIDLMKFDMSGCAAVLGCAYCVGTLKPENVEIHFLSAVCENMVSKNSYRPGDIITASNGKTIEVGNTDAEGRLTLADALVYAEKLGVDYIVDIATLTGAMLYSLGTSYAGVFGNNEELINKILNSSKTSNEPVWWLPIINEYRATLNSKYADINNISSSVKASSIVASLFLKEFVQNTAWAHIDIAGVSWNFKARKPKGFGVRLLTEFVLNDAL

inhibition, inactive:
COC(=O)CN(Cc1ccccc1)S(=O)(=O)c1ccc(OC)c(OC)c1 -2.5%
O=S(=O)(c1cccs1)N1CCN(c2ncccn2)CC1 -7.79%
COc1ccc(C(=O)Nc2ccccc2N2CCOCC2)cc1[N+](=O)[O-] 7.12%
CCOC(=O)c1c(-c2cccs2)csc1NC(C)=O -14.7%
CCOC(=O)c1c(-c2cccs2)csc1NC(=O)CC(C)C 7.23%
Cc1ccc(OCCCN2C(=O)C(=O)c3cccc(C)c32)cc1 13.8%
COc1ccc(C2NC(=S)N3C(c4ccc(OC)cc4)NC(=S)N23)cc1 (stereo unspecified) 34.8%
OC1NC(=S)N(c2ccccc2)C1O (stereo unspecified) 8.92%
COc1cccc(CC(NC(C)=O)C(=O)NC2CCN(c3nnnn3-c3ccccc3)CC2)c1 (stereo unspecified) 5.55%
CN(CCC#N)CC(=O)Nc1ccc(NC(=O)CN(C)CCC#N)cc1 -4.87%
NC(=O)c1ccc(-c2ccccc2F)cc1 6.07%
O=S1(=O)N=C(Nc2ccc(O)c(CN3CCCCC3)c2)c2ccccc21 18.9%
Cc1nnc(SCC(=O)Nc2sc3c(c2C(N)=O)CCCC3)[nH]c1=O 49.5%
CCOC(=O)c1c(NC(=O)CSc2nnc(C)c(=O)[nH]2)sc(C)c1C 11.9%
CCOC(=O)c1c(NC(=O)CSc2nnc(C)s2)sc2c1CCCCC2 -4.03%
COC(=O)c1c(NC(=O)CSc2nnc(C)c(=O)[nH]2)sc(C)c1C 21.5%
Cc1ccc(C(=O)c2cn[nH]c2-c2ccccc2O)cc1 44.9%
CCOC(=O)C1(C(=O)OCC)C(c2ccccc2)CC(O)N1C(C)=O (stereo unspecified) 1.54%
NC(=O)c1ccc(NC(=O)c2ccccc2S(=O)(=O)c2ccccc2[N+](=O)[O-])cc1 9.64%
COC(=O)N/N=C(\CCC(=O)O)c1cccs1 6.69%
O=C(O)CC/C(=N\NC(=O)c1ccccc1)c1cccs1 18.4%
Brc1ccc(/C=N/Nc2ncnc3c2cnn3Cc2ccccc2)cc1 -4.47%
Cc1nnc(SCC(=O)c2ccc(C(C)C)cc2)s1 -0.89%
NC(=O)SCC(=O)Nc1ccccc1C(=O)O 9.51%
CC(C)c1nc(SCC(=O)Nc2ccc([N+](=O)[O-])cc2Br)n[nH]1 6%
COc1ccccc1NC(=O)CSc1nc(N)cc(N)n1 10.8%
Nc1nc(SCC(=O)Nc2ccc([N+](=O)[O-])cc2Br)n[nH]1 10.2%
O=C(CSc1ccccc1)Nc1ccccc1C(=O)O 18.8%
CC(C)c1ccc(C(=O)CSc2n[nH]c(-c3ccncc3)n2)cc1 6.54%
COc1ccccc1NC(=O)CSc1ncn(-c2ccccc2)n1 5.61%
Cc1cc(C)cc(N2C(=O)CC(N(C(=O)c3ccco3)c3cc(C)cc(C)c3)C2=O)c1 (stereo unspecified) 3.47%
CC(C)c1ccc(Nc2ncccc2C(=O)O)cc1 13.8%
CC1CN(Cc2ccc(C#N)cc2Cl)CC(C)O1 (stereo unspecified) -2.17%
C/C(CCN1CCc2nc(-c3ccccc3)c(-c3ccccc3)cc2C1)=N\O[C@H](C)c1cn([C@H](CO)Cc2ccccc2)nn1 12.6%
Cc1oc(C)c(C(N)=O)c1C(N)=O -4.4%
O=C(CSc1ncccn1)Nc1ncc(C(F)(F)F)cc1Cl -4.61%
COc1ccccc1N1CCN(C(=O)CSc2nc(N)cc(=O)[nH]2)CC1 -20.8%
O=C(CSc1ncccn1)Nc1ccc(S(=O)(=O)N2CCCCC2)cc1 -1.15%
COc1ccccc1NC(=O)CSc1nccc(=O)[nH]1 28.1%
COc1ccccc1N1CCN(C(=O)CSc2nc(C)cc(=O)[nH]2)CC1 12.1%
Cc1cc(C)nc(SCC(=O)Nc2ccc(S(=O)(=O)N3CCCCC3)cc2)n1 -1.67%
COc1ccc(NC(=O)CSc2nc(O)cc(=O)[nH]2)c(OC)c1 14.7%
Nc1nc(SCC(=O)Nc2ncc(C(F)(F)F)cc2Cl)n[nH]1 1.49%
CC1=C(C(=O)OCc2ccccc2)C(c2ccoc2)C(C#N)=C(N)O1 (stereo unspecified) 5.93%
CC(NC(=O)C(=O)N/N=C\c1ccc([N+](=O)[O-])cc1)c1ccccc1 (stereo unspecified) 9.58%
CCOC(=O)/C(=C\c1cccnc1)C(=O)c1cc(C(C)=O)c(Nc2ccccc2)s1 -7.24%
Cc1ccc(NC(=O)COC(=O)Cc2csc(-c3ccc(Cl)cc3)n2)cc1C 5.09%
CCOC(=O)N1CCC(N(C(=O)Nc2cccc(OC)c2)C(C)CC)CC1 (stereo unspecified) 7.02%
CCN(CC)CCN1C(=O)C(=O)/C(=C(/O)c2ccncc2)C1c1ccccc1 (stereo unspecified) 45.4%
CCC1CCCCN1S(=O)(=O)c1ccc(NC(=O)CSc2ncccc2C(=O)O)cc1 (stereo unspecified) -3.83%
Nc1cc(=O)[nH]c(SCC(=O)Nc2nnc(-c3ccccc3)s2)n1 34.9%
O=C(CSc1nc(-c2ccccc2)c(-c2ccccc2)o1)Nc1nnc(-c2ccccc2)s1 5.34%
CC1CCN(S(=O)(=O)c2ccc(NC(=O)Cc3ccccc3)cc2)CC1 2.2%
CC(=O)N1c2ccccc2C(=O)C1N1CCCCC1 (stereo unspecified) 7.9%
CCn1c(SCC(=O)c2[nH]c(C)c(C(C)=O)c2C)nnc1-c1cccs1 12.2%
CC(C)CCNC(=O)C1CC(c2cccc([N+](=O)[O-])c2)=NO1 (stereo unspecified) 3.11%
O=C(CC12CC3CC(C1)CC(CC(=O)N1CCCC1)(C3)C2)N1CCCC1 1.98%
NC(=O)CC[C@H](NC(=O)c1ccc(F)cc1)C(=O)OCC(=O)Nc1ccc(N2CCOCC2)cc1 -1.82%
C=C(C)c1cccc(C(C)(C)NC(=O)NCc2ccncc2)c1 5.4%
Fc1ccccc1-c1[nH]ncc1-c1nnnn1-c1ccccc1 6.84%
COc1ccc(N2CCN(c3oc(-c4ccccc4OC)nc3C#N)CC2)cc1 0.71%
CCOC(=O)N1CCN(c2cc(C)c(C(C)=O)cc2F)CC1 14.4%
O=C(CN1C(=O)C2C3CC(C(Br)C3Br)C2C1=O)N1CCN(Cc2ccccc2)CC1 (stereo unspecified) -4.45%
O=C(CN1C(=O)C2C3c4ccccc4C(c4ccccc43)C2C1=O)N1CCOCC1 (stereo unspecified) 4.26%
CCCCOCCCNC(=O)CC(C)c1ccccc1 (stereo unspecified) 1.77%
CCOC(=O)N1CCN(C(=O)c2ccc3c(=O)n(Cc4ccc(Cl)cc4)c(=S)[nH]c3c2)CC1 -6.9%
CCCCn1c(=S)[nH]c2c(oc3ccc(Cl)cc32)c1=O 21.5%
O=C(COC(=O)/C=C/c1ccc(Cl)cc1Cl)NCCC1=CCCCC1 3.27%
Cc1ccccc1Nc1nnc(SCc2cc(=O)n3ccsc3n2)s1 28.1%
O=c1cc(CSc2nnc(Nc3ccccc3)s2)nc2sccn12 24.3%
C/C(=C\C(=O)O)C12CC3CC(CC(C3)C1)C2 11.6%
COc1ccc(NC(=O)/C=C/c2c(Cl)nc3ccccn23)cc1 -6.42%
CCC(C)[C@H](NC(=O)Nc1ccc(S(N)(=O)=O)cc1)C(=O)O (stereo partly specified) 4.8%
COC(=O)[C@H](C)NC(=O)Nc1ccc(Oc2ccccc2)cc1 -1.77%
CC(C)C[C@H](NC(=O)Nc1ccc(Oc2ccccc2)cc1)C(=O)O 38.9%
CCc1ccccc1NC(=O)N[C@H](C(=O)O)C(C)CC (stereo partly specified) 23.6%
CCc1c(C)sc2nc3c(C(=O)N4CCOCC4)cc(C(=O)c4ccccc4O)cn3c(=O)c12 5.44%
Cc1noc(C)c1C1(O)CCCCCCCCCCC1 0.02%
CSc1nc2ccccc2s1 13.1%
CCC1CSC(Nc2ccc(C(=O)/C=C/c3ccc(Br)cc3)cc2)=N1 (stereo unspecified) 15.6%
CSc1ncc(Cl)c(C(=O)Nc2nnc(SC)s2)n1 13.3%
CSc1ncc(Cl)c(C(=O)Nc2nnc(SC/C=C/c3ccccc3)s2)n1 29.5%
C=CCSc1nnc(NC(=O)c2ccc(Cl)nc2)s1 9.37%
CCSc1ncc(Cl)c(C(=O)Nc2ccccc2)n1 -6.07%
O=C(CCn1cnc2ccccc21)N/N=C/c1ccccc1O -4.46%
CCOC(=O)CSc1nc(C(C)(C)C)nc2ccccc12 -0.8%
Cc1cc(C)c2c(=O)n(CC(=O)Nc3cccc(F)c3)sc2n1 -3.07%
CC1(C(=O)Nc2nnc(SCc3ccccc3)s2)Cc2ccccc2C(=O)O1 (stereo unspecified) 45.4%
CC1(C(=O)Nc2nnc(C(C)(C)C)s2)Cc2ccccc2C(=O)O1 (stereo unspecified) 48.3%
Cc1ccc(-c2noc(CNCCCN(C)C)n2)cc1 2.07%
Cn1c(=O)c2c(SCC(=O)N3CCOCC3)nc(C3CCCCC3)nc2n(C)c1=O -15.2%
O=C(Cc1ccc(-c2ccccc2)cc1)NCc1ccccc1 -2.44%
O=C(Cc1csc(NC(=O)c2ccccc2)n1)NO 28.3%
CS(=O)(=O)N(CC(=O)N1CCOCC1)Cc1ccc(Cl)cc1 -4.28%
CCC(=O)c1ccc(-c2ccccc2)cc1 -6.48%
CN(C)CC(=O)c1ccc(-c2ccccc2)cc1 68.2%
